Assay results from PubChem BioAssay.
For part of these data: Entries with a potency or affinity are not part of this list. Activity calls are given as the source filed them. Unless noted, how the calls were made is not given here.

Experiments:
[1] = antimalarial activity against Dd2 strain (AID 2302;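 active means growth inhibition above 50% at the single 2 µM test dose, taken to imply half-maximal potency below 2 µM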;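 further: 0% = DMSO untreated growth and 100% = chloroquine plus artemisinin killed control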); conditions: P. falciparum Dd2 in RBCs, LDH growth readout, 72 h; at 2 µM; hits give high values
[2] = HepG2 cytotoxicity, primary screen, cytotoxicity control for P. falciparum antimalarial project, cell-based, ATP luminescence (AID 2303;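 active means inhibition above 50%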;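 further: 0% = DMSO wells and 100% = digitonin-killed cells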); conditions: HepG2 viability, 24-48 h, at 10 µM, hits give high values
[3] = target: L-lactate dehydrogenase (Plasmodium falciparum (isolate CDC / Honduras)) (UniProt Q27743); assay: PfLDH activity inhibition – cell lysate, 3D7 strain, counter-screen for P. falciparum growth inhibition project (AID 2304);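 further: 0% = vehicle and 100% = reference inhibitor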; conditions: P. falciparum 3D7 crude extract, LDH APAD/NBT absorbance; at 2 µM; hits give high values
Sequence of L-lactate dehydrogenase (Plasmodium falciparum (isolate CDC / Honduras)) (Q27743 whole entry, looked up): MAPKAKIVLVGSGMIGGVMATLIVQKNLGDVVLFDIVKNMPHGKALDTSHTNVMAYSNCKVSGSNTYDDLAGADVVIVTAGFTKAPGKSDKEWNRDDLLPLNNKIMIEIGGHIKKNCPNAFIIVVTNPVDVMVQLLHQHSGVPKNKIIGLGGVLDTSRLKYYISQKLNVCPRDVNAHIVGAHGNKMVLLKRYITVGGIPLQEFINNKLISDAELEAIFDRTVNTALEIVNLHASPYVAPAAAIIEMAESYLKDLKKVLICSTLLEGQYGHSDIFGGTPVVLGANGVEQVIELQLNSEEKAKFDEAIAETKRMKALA

[4] = inhibition of 3D7 malaria parasite growth – strain 3D7 (AID 2306);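 further: 0% = DMSO wells and 100% = chloroquine plus artemisinin control wells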; conditions: P. falciparum 3D7 erythrocytic growth, LDH absorbance, 72 h; at 2 µM; hits give high values
[5] = target: Calcium-dependent protein kinase 1 (Plasmodium falciparum (isolate 3D7)) (UniProt P62344); assay: PfCDPK1 kinase inhibitors, biochemical, TCAMS library (AID 1159585; cut-off not given, nearly all actives have IC50 up to about 0.98 µM;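 further: inhibitors leave more ATP so luminescence rises with inhibition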); conditions: recombinant PfCDPK1, Kinase-Glo ATP depletion luminescence
Sequence of Calcium-dependent protein kinase 1 (Plasmodium falciparum (isolate 3D7)) (P62344 whole entry, looked up): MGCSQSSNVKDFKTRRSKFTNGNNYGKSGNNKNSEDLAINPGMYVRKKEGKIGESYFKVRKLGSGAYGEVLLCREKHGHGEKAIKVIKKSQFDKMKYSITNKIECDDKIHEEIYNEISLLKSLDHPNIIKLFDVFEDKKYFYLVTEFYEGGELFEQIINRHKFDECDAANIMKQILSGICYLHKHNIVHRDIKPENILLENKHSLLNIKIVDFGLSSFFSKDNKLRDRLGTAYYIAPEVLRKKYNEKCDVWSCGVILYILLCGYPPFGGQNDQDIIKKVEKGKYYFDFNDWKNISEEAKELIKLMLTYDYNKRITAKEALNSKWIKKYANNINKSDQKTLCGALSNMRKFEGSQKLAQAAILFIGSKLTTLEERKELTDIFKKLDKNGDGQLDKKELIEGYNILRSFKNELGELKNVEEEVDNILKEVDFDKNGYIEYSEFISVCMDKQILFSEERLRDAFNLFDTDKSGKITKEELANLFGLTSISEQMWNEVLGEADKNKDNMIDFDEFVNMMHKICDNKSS

[6] = target: Plasmodium falciparum protein kinase 6 (PK6, PF3D7_1337100) (UniProt Q8IDW1); assay: PfPK6 kinase inhibitors, biochemical, TCAMS library (AID 1159586); conditions: recombinant PfPK6, Kinase-Glo ATP depletion luminescence
Sequence of Plasmodium falciparum protein kinase 6 (PK6, PF3D7_1337100) (Q8IDW1 1-305): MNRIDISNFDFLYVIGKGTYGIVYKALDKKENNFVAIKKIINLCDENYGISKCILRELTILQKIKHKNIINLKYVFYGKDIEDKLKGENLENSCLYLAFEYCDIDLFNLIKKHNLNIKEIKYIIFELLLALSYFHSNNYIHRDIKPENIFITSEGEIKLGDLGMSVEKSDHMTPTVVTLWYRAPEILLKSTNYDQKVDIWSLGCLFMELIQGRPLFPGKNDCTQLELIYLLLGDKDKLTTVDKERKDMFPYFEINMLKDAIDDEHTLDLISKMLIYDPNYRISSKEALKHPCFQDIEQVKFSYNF

[7] = target: Protein kinase 7 (PK7), Plasmodium falciparum 3D7 (PF3D7_0213400) (UniProt Q7YTF7); assay: inhibition of Plasmodium PK7 catalytic activity – biochemical, TCAMS antimalarial set, Kinase-Glo luminescence (AID 1159587); conditions: recombinant PfPK7, Kinase-Glo ATP depletion luminescence
Sequence of Protein kinase 7 (PK7), Plasmodium falciparum 3D7 (PF3D7_0213400) (Q7YTF7 1-343): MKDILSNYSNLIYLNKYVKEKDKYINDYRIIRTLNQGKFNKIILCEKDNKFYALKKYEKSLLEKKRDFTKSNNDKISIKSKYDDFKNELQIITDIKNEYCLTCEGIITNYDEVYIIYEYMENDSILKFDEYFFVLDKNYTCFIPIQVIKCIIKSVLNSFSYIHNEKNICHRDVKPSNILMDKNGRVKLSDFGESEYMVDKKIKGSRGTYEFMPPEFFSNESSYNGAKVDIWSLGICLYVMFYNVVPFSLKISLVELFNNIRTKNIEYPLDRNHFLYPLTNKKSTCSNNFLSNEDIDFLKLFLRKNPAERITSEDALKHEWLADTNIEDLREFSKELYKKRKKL

[8] = target: Calcium-dependent protein kinase 4 (Plasmodium falciparum (isolate 3D7)) (UniProt Q8IBS5); assay: PfCDPK4 kinase inhibitors, biochemical, TCAMS library (AID 1159588; cut-off not given, nearly all actives have IC50 up to about 0.91 µM); conditions: recombinant PfCDPK4, Kinase-Glo ATP depletion luminescence
Sequence of Calcium-dependent protein kinase 4 (Plasmodium falciparum (isolate 3D7)) (Q8IBS5 whole entry, looked up): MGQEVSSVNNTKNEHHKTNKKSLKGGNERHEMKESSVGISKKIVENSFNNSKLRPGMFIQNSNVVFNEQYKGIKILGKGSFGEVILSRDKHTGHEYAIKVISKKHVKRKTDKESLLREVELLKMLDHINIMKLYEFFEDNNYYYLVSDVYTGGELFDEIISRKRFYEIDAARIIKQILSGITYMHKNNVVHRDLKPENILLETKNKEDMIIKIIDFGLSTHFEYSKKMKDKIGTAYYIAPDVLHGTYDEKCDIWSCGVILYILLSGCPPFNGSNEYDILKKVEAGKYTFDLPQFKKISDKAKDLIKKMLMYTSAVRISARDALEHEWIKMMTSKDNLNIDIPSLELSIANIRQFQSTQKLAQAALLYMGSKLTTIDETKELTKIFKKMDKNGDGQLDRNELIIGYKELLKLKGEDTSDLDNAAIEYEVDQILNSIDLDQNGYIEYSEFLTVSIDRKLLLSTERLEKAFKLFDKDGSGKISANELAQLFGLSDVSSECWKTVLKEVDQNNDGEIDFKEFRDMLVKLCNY

N#Cc1ccc(NC(=O)Nc2ccc3c(c2)CCN(C2CCC2)CC3)cc1
inactive: growth inhibition [1] 11% | inhibition [2] 6% | inhibition [3] -8% | outcome [5] | outcome [6] | outcome [7] | outcome [8]
active: growth inhibition [4] 96%

COc1c(C2CCN(CCCCNC(=O)c3ccc(-c4ccc(Cl)cc4)cn3)CC2)ccc2c1CCCC2
active: inhibition [2] 100% | growth inhibition [4] 93%
inactive: growth inhibition [1] 14% | inhibition [3] -3% | outcome [5] | outcome [6] | outcome [7] | outcome [8]

OCCN1CCN(Cc2cccc(-c3ccc(-c4nc5ccc(C(F)(F)F)cc5[nH]4)cc3)c2)CC1
inactive: inhibition [2] 19% | inhibition [3] -2% | outcome [5] | outcome [6] | outcome [7] | outcome [8]
active: growth inhibition [1] 85% | growth inhibition [4] 102%
